Results from PubChem BioAssay.
The source made the active and inactive calls.

Experiments:
Albumin (Bos taurus) = Albumin (Bos taurus) (UniProt P02769); experiment: compounds binding labelled BSA control protein – biochemical, small-molecule microarray, Alexa647 label, 635/667 nm fluorescence, artefact control for SMM control protein annotation, profiling panel (AID 1118); settings: BSA-A647 binding, fluorescence 635 nm, higher = more signal;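 note: score merges 667 nm emission intensity and signal-to-noise per printed compound spot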
[1] = probe aXIP binding to arrayed compounds – biochemical, NeuroSMM set, 635/667 nm fluorescence, primary screen (AID 1119); settings: small-molecule microarray, higher = more signal, called active from +8 up or from −8 down;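 note: probe is the protein aXip251-270 applied at 1 µg/mL to compound-printed slides; binding of probe to printed compounds measured as 667 nm fluorescence plus signal to noise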
[2] = probe aNOTCH3 binding on compound microarray – biochemical, small-molecule microarray, 635/667 nm fluorescence, primary screen (AID 1120); settings: higher = more signal;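 note: probe is a biotin-tagged antibody raised against NOTCH3 rather than NOTCH3 protein; score merges spot fluorescence near 667 nm with spot signal to noise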
[3] = probe aNOTCH2 binding on compound microarray – biochemical, small-molecule microarray, 635/667 nm fluorescence, primary screen (AID 1121); settings: higher = more signal;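 note: score merges feature fluorescence read at 667 nm with its signal to noise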
[4] = target: Carbonic anhydrase 2 (Homo sapiens) (UniProt P00918); experiment: compounds binding carbonic anhydrase 2 – biochemical, small-molecule microarray, Alexa647-labelled CAII, profiling panel (AID 1122); settings: CAII-A647 binding fluorescence, higher = more signal
[5] = COS7 lysate on small-molecule microarray, probe aHis, 635 nm (AID 1123); settings: COS7 cell lysate, fluorescence, higher = more signal;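 note: z-score combines 667nm fluorescence intensity with signal-to-noise per printed compound spot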
[6] = probe aLAP1 signal on lysate-treated microarray – cell lysate, small-molecule microarray, COS7 lysate, primary screen (AID 1124); settings: probe aLAP1, fluorescence, higher = more signal;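 note: lysate comes from COS7 cells expressing LAP1 and is applied at 0.3 µg/mL; score merges spot fluorescence near 667 nm with signal-to-noise over triplicate slides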
Sam68 (KHDRBS1) = experiment: compounds binding KHDRBS1 protein – biochemical, small-molecule microarray, 635 nm fluorescence, primary screen (AID 1125); settings: higher = more signal;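 note: score merges 667 nm channel intensity with signal to noise over triplicate slides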
[7] = tested on: Chordin-like protein 2 (CHRDL2); experiment: compounds binding chordin-like 2 – biochemical, small-molecule microarray, 635 nm fluorescence, primary screen (AID 1126); settings: fluorescence 635 nm, higher = more signal;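 note: printed compound slides probed with Chrdl2 protein at 4 µg/mL for 1 h at 4 C; score merges 667 nm emission intensity with signal to noise over three replicate slides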
[8] = target: Concanavalin-A (Canavalia ensiformis) (UniProt P02866); experiment: compounds binding concanavalin A lectin – biochemical, small-molecule microarray, Alexa647 label, 635 nm, artefact control for SMM control protein annotation, primary screen (AID 1127); settings: ConA-A647 binding fluorescence, higher = more signal;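 note: z combines 667 nm emission intensity with signal-to-noise across three replicate slides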
[9] = compounds binding Alexa647 anti-His antibody – biochemical, small-molecule microarray, 635 nm fluorescence, artefact control for SMM control protein annotation, primary screen (AID 1128); settings: higher = more signal;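 note: score merges feature fluorescence with signal-to-noise for each printed compound spot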
[10] = tested on: Human papillomavirus type 1a E7 protein (residues 1-88); experiment: HPV1a E7 small-molecule binders, primary screen, biochemical, small-molecule microarray, residues 1-88, 635 nm (AID 1129); settings: small-molecule microarray binding, fluorescence 635 nm; higher = more signal
[11] = target: Focal adhesion kinase 1 (Homo sapiens) (UniProt Q05397); experiment: PTK2 protein binding on printed compound slides – biochemical, small-molecule microarray, 635/667 nm fluorescence, BSA, DTT, primary screen (AID 1130); settings: 635 nm fluorescence, higher = more signal;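 note: composite of spot emission at 667 nm and signal to noise over triplicate slides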
[12] = tested on: Fibrinogen (Alexa647-labelled); experiment: Alexa647-fibrinogen binding to printed small molecules – biochemical, small-molecule microarray, 635/667 nm fluorescence, artefact control for SMM control-protein annotation, profiling panel (AID 1131); settings: fibrinogen-A647 binding fluorescence, higher = more signal;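 note: z-score merges 667 nm fluorescence with per-spot signal-to-noise over triplicate slides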
[13] = target: Follistatin (Homo sapiens) (UniProt P19883); experiment: FST protein binding to printed compounds – biochemical, small-molecule microarray, 635/667 nm fluorescence, primary screen (AID 1132); settings: 635 nm fluorescence, higher = more signal
[14] = target: Fibroblast growth factor 2 (Homo sapiens) (UniProt P09038); experiment: basic fibroblast growth factor binding to printed compounds – biochemical, small-molecule microarray, 635/667 nm fluorescence, primary screen (AID 1133); settings: FGF2, fluorescence 635/667, higher = more signal
[15] = JC-1 mitochondrial potential readout, lung cancer cells – cell-based, A549, JC-1 fluorescence, basal, 24 h, 100 nL, profiling panel (AID 1138); settings: higher = more signal;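 note: A549 lung adenocarcinoma cells under basal conditions with no added stimulus; test concentration not given here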
Lefty1 = Lefty1 protein binding to printed compounds – biochemical, small-molecule microarray, 635/667 nm fluorescence, primary screen (AID 1139); settings: fluorescence 635/667, higher = more signal
[16] = tested on: wheat germ agglutinin (Triticum aestivum), Alexa647-labelled; experiment: Alexa647-WGA lectin binding to printed small molecules – biochemical, small-molecule microarray, 635/667 nm fluorescence, artefact control for SMM control-protein annotation, profiling panel (AID 1140); settings: WGA-A647 binding, 635 nm fluorescence, higher = more signal;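 note: score merges 667 nm feature emission with signal to noise over triplicate slides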
[17] = target: Luciferin 4-monooxygenase (Photinus pyralis) (UniProt P08659); experiment: inhibition of purified Photinus pyralis luciferase – biochemical, luminescence, purified enzyme, 2006 set, primary screen (AID 1141); settings: purified firefly luciferase, SteadyGlo luminescence, 30 min; higher = more signal, called active from +8 up or from −8 down;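 note: cell-free assay with purified firefly luciferase at 100 ng per well in PBS; test concentration not given here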
Sequence of Luciferin 4-monooxygenase (Photinus pyralis) (P08659 whole entry, looked up): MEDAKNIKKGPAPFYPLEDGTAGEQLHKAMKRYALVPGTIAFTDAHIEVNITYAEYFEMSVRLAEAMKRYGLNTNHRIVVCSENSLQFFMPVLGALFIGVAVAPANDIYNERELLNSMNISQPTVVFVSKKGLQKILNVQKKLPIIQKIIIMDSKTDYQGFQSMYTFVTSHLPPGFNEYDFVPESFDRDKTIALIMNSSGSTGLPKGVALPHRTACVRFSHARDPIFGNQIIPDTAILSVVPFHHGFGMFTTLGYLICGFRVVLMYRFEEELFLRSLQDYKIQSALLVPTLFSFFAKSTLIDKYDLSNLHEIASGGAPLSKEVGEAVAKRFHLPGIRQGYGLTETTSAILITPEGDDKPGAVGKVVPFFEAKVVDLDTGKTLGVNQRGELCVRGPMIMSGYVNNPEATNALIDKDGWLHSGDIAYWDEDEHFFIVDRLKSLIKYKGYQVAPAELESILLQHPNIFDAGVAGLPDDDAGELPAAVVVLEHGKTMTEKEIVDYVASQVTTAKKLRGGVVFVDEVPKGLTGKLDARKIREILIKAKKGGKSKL

Sequence of Fibroblast growth factor 2 (Homo sapiens) (P09038 whole entry, looked up): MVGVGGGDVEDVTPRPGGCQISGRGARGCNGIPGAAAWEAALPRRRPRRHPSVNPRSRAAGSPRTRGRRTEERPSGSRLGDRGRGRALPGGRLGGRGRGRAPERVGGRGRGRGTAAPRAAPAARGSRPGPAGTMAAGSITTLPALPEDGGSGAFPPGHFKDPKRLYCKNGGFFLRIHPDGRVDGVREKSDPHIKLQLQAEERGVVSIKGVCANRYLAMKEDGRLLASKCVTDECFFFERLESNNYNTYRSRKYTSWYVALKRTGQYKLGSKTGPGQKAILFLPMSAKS
Sequence of Concanavalin-A (Canavalia ensiformis) (P02866 whole entry, looked up): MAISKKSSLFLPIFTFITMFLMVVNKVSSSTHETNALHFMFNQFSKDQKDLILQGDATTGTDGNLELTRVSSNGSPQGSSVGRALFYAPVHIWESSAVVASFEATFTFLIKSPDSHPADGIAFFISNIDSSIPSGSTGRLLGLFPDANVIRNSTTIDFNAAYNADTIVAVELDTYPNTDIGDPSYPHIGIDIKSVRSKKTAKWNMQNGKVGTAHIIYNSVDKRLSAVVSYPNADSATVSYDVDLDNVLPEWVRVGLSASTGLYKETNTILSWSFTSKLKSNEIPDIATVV
Sequence of Focal adhesion kinase 1 (Homo sapiens) (Q05397 whole entry, looked up): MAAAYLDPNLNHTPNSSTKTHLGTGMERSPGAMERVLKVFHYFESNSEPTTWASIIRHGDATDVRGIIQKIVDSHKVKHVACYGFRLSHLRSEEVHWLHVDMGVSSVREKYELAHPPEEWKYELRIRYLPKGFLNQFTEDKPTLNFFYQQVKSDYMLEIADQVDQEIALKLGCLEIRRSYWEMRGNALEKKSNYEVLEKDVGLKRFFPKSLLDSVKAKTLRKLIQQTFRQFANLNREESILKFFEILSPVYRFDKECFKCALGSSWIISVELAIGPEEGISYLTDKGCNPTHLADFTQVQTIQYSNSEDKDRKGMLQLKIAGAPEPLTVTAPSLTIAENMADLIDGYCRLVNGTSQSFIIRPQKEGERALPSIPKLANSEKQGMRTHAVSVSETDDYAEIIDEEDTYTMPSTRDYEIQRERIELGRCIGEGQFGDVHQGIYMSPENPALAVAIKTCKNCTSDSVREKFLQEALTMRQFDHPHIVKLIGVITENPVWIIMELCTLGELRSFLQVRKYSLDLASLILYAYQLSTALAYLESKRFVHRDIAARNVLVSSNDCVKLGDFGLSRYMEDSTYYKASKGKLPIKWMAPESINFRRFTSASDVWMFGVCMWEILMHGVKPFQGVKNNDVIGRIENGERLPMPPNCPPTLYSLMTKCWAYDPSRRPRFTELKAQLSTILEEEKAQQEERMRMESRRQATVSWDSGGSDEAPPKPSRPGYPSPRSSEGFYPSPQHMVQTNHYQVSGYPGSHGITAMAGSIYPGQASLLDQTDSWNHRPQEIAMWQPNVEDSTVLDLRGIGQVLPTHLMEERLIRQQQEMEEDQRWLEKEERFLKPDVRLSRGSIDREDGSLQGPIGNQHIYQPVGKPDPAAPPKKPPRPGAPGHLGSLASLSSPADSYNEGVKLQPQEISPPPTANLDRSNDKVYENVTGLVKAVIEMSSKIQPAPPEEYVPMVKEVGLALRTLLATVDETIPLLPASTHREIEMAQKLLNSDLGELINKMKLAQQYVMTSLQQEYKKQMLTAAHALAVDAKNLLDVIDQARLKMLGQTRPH
Sequence of Albumin (Bos taurus) (P02769 whole entry, looked up): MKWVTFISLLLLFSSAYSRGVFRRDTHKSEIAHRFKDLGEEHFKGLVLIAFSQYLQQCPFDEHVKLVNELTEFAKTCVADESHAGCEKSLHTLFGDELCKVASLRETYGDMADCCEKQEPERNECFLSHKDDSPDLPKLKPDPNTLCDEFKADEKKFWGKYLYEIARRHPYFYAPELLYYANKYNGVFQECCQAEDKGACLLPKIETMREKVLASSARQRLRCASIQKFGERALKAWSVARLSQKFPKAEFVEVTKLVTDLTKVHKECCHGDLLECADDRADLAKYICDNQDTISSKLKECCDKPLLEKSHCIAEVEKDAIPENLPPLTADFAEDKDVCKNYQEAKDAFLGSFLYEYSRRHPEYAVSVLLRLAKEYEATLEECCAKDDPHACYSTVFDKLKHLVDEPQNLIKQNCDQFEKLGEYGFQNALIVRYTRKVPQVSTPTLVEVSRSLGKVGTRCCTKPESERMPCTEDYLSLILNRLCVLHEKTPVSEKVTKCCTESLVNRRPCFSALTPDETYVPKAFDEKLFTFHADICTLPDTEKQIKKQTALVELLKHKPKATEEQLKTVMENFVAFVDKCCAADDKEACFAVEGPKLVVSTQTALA
Sequence of Follistatin (Homo sapiens) (P19883 whole entry, looked up): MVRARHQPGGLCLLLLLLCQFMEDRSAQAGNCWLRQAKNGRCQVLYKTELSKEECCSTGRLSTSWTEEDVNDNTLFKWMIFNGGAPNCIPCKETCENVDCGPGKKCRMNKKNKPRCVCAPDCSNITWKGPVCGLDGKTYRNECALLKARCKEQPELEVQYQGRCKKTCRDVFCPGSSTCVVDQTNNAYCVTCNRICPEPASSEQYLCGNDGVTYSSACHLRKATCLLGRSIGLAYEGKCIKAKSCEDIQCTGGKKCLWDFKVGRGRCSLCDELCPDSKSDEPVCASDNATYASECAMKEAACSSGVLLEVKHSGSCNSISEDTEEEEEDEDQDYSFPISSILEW

For `CCCNC(=O)[C@@]1(Sc2ccc(C)cc2)CC(=O)N(Cc2ccccc2Cl)[C@@H]1c1ccc(CO)cc1I`, the composite z-score (Albumin (Bos taurus)) was -0.266, the composite Z-score [1] was -0.588 (inactive) and the composite z-score [2] was 0.965. The composite z-score [3] was -0.0836, the composite z-score [4] was 0.529 and the composite z-score [5] was 0.649. It also gave a composite z-score [6] of -0.0685, a composite z-score (Sam68 (KHDRBS1)) of -0.169 and a composite z-score [7] of -1.56. For the same molecule, the composite z-score [8] was 0.0737, the composite z-score [9] was 0.977 and the composite z-score [10] was -0.157. It also gave a composite z-score [11] of 0.313, a composite z-score [12] of 0.22 and a composite z-score [13] of -0.328. For the same molecule, the composite z-score [14] was -1.08, the z-score [15] was 0.685 and the composite z-score (Lefty1) was -0.896. The composite z-score [16] was 0.202 and the z-score [17] was 0.718 (inactive).
With `O=C1C2C=CC(C(O)c3ccc([N+](=O)[O-])cc3)N(Nc3ccccc3F)C2C(=O)N1c1ccccc1` (stereo not given) the composite z-score (Albumin (Bos taurus)) was 1.04, the composite Z-score [1] was 0.0431 (inactive) and the composite z-score [2] was -0.124. For the same molecule, the composite z-score [3] was 0.0323, the composite z-score [4] was 0.703 and the composite z-score [5] was -0.309. It also gave a composite z-score [6] of 1.06, a composite z-score (Sam68 (KHDRBS1)) of 0.808 and a composite z-score [7] of -0.445. It also gave a composite z-score [8] of 0.886, a composite z-score [9] of 1.68 and a composite z-score [10] of 1.19. For the same molecule, the composite z-score [11] was -0.119, the composite z-score [12] was 0.717 and the composite z-score [13] was 0.232. For the same molecule, the composite z-score [14] was -0.218, the z-score [15] was -0.675 and the composite z-score (Lefty1) was -0.46. The composite z-score [16] was 1.36 and the z-score [17] was 0.739 (inactive).
In the case of `CC(C)OC(=O)CC(=O)CC(O)c1cccc([N+](=O)[O-])c1` (stereo not given), the composite z-score (Albumin (Bos taurus)) is reported as 0.799, the composite Z-score [1] is reported as -0.144 (inactive) and the composite z-score [2] is reported as 0.241. The composite z-score [3] was -0.177, the composite z-score [4] was 0.633 and the composite z-score [5] was 0.707. It also gave a composite z-score [6] of -0.107, a composite z-score (Sam68 (KHDRBS1)) of 1.22 and a composite z-score [7] of 0.01. It also gave a composite z-score [8] of 0.828, a composite z-score [9] of 0.68 and a composite z-score [10] of 1.14. For the same molecule, the composite z-score [11] was 0.4, the composite z-score [12] was 0.438 and the composite z-score [13] was 0.461. It also gave a composite z-score [14] of -0.277, a z-score [15] of -0.428 and a composite z-score (Lefty1) of -0.0245. For the same molecule, the composite z-score [16] was 0.265 and the z-score [17] was 1.9 (inactive).
For `C=C(CCCC)C(=O)CC[C@@H](OC(=O)c1ccccc1-c1ccccc1C(=O)O)c1ccccc1OCCO`, the composite z-score (Albumin (Bos taurus)) was 0.269, the composite Z-score [1] was -0.136 (inactive) and the composite z-score [2] was -0.207. For the same molecule, the composite z-score [3] was -0.14, the composite z-score [4] was 0.626 and the composite z-score [5] was -0.467. For the same molecule, the composite z-score [6] was 0.712, the composite z-score (Sam68 (KHDRBS1)) was 0.523 and the composite z-score [7] was 0.492. For the same molecule, the composite z-score [8] was 1.05, the composite z-score [9] was 0.397 and the composite z-score [10] was 0.421. For the same molecule, the composite z-score [11] was -0.104, the composite z-score [12] was 0.017 and the composite z-score [13] was 1.02. For the same molecule, the composite z-score [14] was 0.906, the z-score [15] was 0.916 and the composite z-score (Lefty1) was 1.2. For the same molecule, the composite z-score [16] was -0.191 and the z-score [17] was -1.31 (inactive).
In the case of `COCCOC(=O)N1C(=O)[C@@]2(c3cc(C#CCNC(N)=O)ccc31)[C@H](C(=O)Nc1nc3ccccc3s1)[C@H]1C(=O)O[C@H](c3ccccc3)[C@H](c3ccccc3)N1[C@@H]2c1ccccc1OCCO`, the composite z-score (Albumin (Bos taurus)) is reported as 0.074, the composite Z-score [1] is reported as -0.523 (inactive) and the composite z-score [2] is reported as 0.0306. The composite z-score [3] was -0.0432, the composite z-score [4] was 0.47 and the composite z-score [5] was 1.17. It also gave a composite z-score [6] of 0.151, a composite z-score (Sam68 (KHDRBS1)) of 0.975 and a composite z-score [7] of 1.23. The composite z-score [8] was 1.04, the composite z-score [9] was -0.218 and the composite z-score [10] was 0.423. For the same molecule, the composite z-score [11] was 0.553, the composite z-score [12] was 0.749 and the composite z-score [13] was 1.48. For the same molecule, the composite z-score [14] was 1.61, the z-score [15] was -1.79 and the composite z-score (Lefty1) was 1.39. The composite z-score [16] was 0.489 and the z-score [17] was -2.69 (inactive).
